According to PubChem BioAssay (Tox21):
Results filed as inconclusive are left out. Active and inactive are the calls of the source. Calls come from the whole dose curve; as a rule, active = well fitted curve in the direction sought with a large enough effect in the repeat runs; inconclusive = weak or mixed curves; inactive = no such curve, though single readings can be large; an effect the other way counts as inactive or inconclusive.

Experiments:
[1] = qHTS RealTime-Glo MT Cell Viability Assay in HEK293 cells - 16 hour (AID 1224872); note: top concentration of the series differs between compounds; nearly all actives have a fitted effect of over 50% in size
Outline: (§1)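 Nonlytic real-time viability readout: viable cells convert prosubstrate to NanoLuc substrate, giving luminescence proportional to live cell number. HEK293, 600 cells/well, compound added after 5 h, continuous culture at 37 C.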

[2] = qHTS RealTime-Glo MT Cell Viability Assay in HEK293 cells - 40 hour (AID 1224874); settings: RealTime-Glo luminescence; max response: active compounds read low; note: nearly all actives have a fitted effect of over 50% in size; note: potency is the fitted concentration of half-maximal effect
Outline: (§2)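 Tox21 screen in HEK293 using RealTime-Glo MT chemistry, with cells and reagent co-dispensed. Luminescence proportional to viable cell number was captured at intervals during 40 h compound exposure at 37 C.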

[3] = A CellTox Green Cytotoxicity Assay to monitor cytotoxicity in HEK293 cells - 24 hour (AID 1224875); note: nearly all actives have a fitted effect of over 45% in size; note: potency is the fitted concentration of half-maximal effect
Outline: (§3)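 Seeding of HEK293 cells together with cytotoxicity dye preceded a 5 h incubation at 37 C/5% CO2. Test compounds in DMSO were then added and fluorescence monitored across 40 h.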

[4] = A CellTox Green Cytotoxicity Assay to monitor cytotoxicity in HepG2 cells - 16 hour (AID 1224876); note: nearly all actives have a fitted effect of over 45% in size; note: potency is the fitted concentration of half-maximal effect
Outline: (§4)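 Nonlytic assay: viable cells exclude the dye, so fluorescence scales with cell death. HepG2 at 600 cells/well, compounds added after 5 h, signal read across 40 h.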

[5] = qHTS RealTime-Glo MT Cell Viability Assay in HepG2 cells - 32 hour (AID 1224877); note: nearly all actives have a fitted effect of over 55% in size; note: potency is the fitted concentration of half-maximal effect
Outline: (§5)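 Luminescence read-out: viable HepG2 cells reduce a prosubstrate to a NanoLuc substrate, giving a signal proportional to live cell number. Reads taken at 0, 8, 16, 24, 32 and 40 h of compound exposure at 37 C.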

[6] = A CellTox Green Cytotoxicity Assay to monitor cytotoxicity in HepG2 cells - 24 hour (AID 1224878); note: nearly all actives have a fitted effect of over 45% in size; note: potency is the fitted concentration of half-maximal effect
Outline: as §4

[7] = A CellTox Green Cytotoxicity Assay to monitor cytotoxicity in HepG2 cells - 40 hour (AID 1224879); note: nearly all actives have a fitted effect of over 40% in size; note: potency is the fitted concentration of half-maximal effect
Outline: as §4

[8] = qHTS RealTime-Glo MT Cell Viability Assay in HEK293 cells - 0 hour (AID 1224880); note: top concentration of the series differs between compounds; nearly all actives have a fitted effect of over 45% in size
Outline: as §2

[9] = A CellTox Green Cytotoxicity Assay to monitor cytotoxicity in HEK293 cells - 32 hour (AID 1224881); note: nearly all actives have a fitted effect of over 40% in size; note: potency is the fitted concentration of half-maximal effect
Outline: as §3

[10] = A CellTox Green Cytotoxicity Assay to monitor cytotoxicity in HepG2 cells - 0 hour (AID 1224882); note: nearly all actives have a fitted effect of over 35% in size
Outline: as §4

[11] = A CellTox Green Cytotoxicity Assay to monitor cytotoxicity in HepG2 cells - 32 hour (AID 1224883); note: nearly all actives have a fitted effect of over 50% in size; note: potency is the fitted concentration of half-maximal effect
Outline: as §4

[12] = qHTS RealTime-Glo MT Cell Viability Assay in HepG2 cells - 16 hour (AID 1224885); note: nearly all actives have a fitted effect of over 50% in size; note: potency is the fitted concentration of half-maximal effect
Outline: as §5

[13] = qHTS RealTime-Glo MT Cell Viability Assay in HEK293 cells - 24 hour (AID 1224886); note: nearly all actives have a fitted effect of over 50% in size; note: potency is the fitted concentration of half-maximal effect
Outline: as §1

[14] = qHTS RealTime-Glo MT Cell Viability Assay in HEK293 cells - 8 hour (AID 1224887)
Outline: as §2

[15] = A CellTox Green Cytotoxicity Assay to monitor cytotoxicity in HEK293 cells - 16 hour (AID 1224888); note: nearly all actives have a fitted effect of over 35% in size; note: potency is the fitted concentration of half-maximal effect
Outline: as §3

[16] = qHTS RealTime-Glo MT Cell Viability Assay in HepG2 cells - 0 hour (AID 1224889); note: nearly all actives have a fitted effect of over 50% in size
Outline: as §5

[17] = A CellTox Green Cytotoxicity Assay to monitor cytotoxicity in HepG2 cells - 8 hour (AID 1224890); note: nearly all actives have a fitted effect of over 45% in size
Outline: as §4

[18] = A CellTox Green Cytotoxicity Assay to monitor cytotoxicity in HEK293 cells - 8 hour (AID 1224884); note: nearly all actives have a fitted effect of over 35% in size; note: potency is the fitted concentration of half-maximal effect
Outline: as §3

[19] = qHTS RealTime-Glo MT Cell Viability Assay in HepG2 cells - 8 hour (AID 1224873); note: nearly all actives have a fitted effect of over 55% in size
Outline: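 HepG2 cells mixed with RealTime-Glo MT reagents (NanoLuc plus cell-permeant prosubstrate) were seeded at 600 cells/well, incubated 5 h at 37 C/5% CO2, then pinned with compounds in DMSO; nonlytic luminescence tracked viability during 40 h treatment.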
% is set by controls: 0 for no effect and ±100 for the full control effect.

CCCCCCCCOC(=O)c1ccc(C(=O)OCCCCCCCC)c(C(=O)OCCCCCCCC)c1
inactive: Potency [1] | max response [2] -3.25% | Potency [3] | Potency [4] | Potency [5] | Potency [6] | Potency [7] | Potency [8] | Potency [9] | Potency [10] | Potency [11] | Potency [12] | Potency [13] | Potency [14] | Potency [15] | Potency [16] | Potency [17]

Clc1cc(C(Cl)(Cl)Cl)cnc1Cl
active: Potency [7] 34.7 µM | Potency [11] 34.7 µM
inactive: Potency [4] | Potency [5] | Potency [8] | Potency [10] | Potency [18] | Potency [12] | Potency [15] | Potency [16]

CC(O)(CS(=O)(=O)c1ccc(F)cc1)C(=O)Nc1ccc(C#N)c(C(F)(F)F)c1 (stereo not given)
inactive: Potency [3] | Potency [4] | Potency [6] | Potency [7] | Potency [9] | Potency [10] | Potency [11] | Potency [15] | Potency [17]

CCCC(Cn1cncn1)c1ccc(Cl)cc1Cl (stereo not given)
inactive: Potency [8] | Potency [10] | Potency [18] | Potency [15] | Potency [16] | Potency [17]
active: Potency [2] 21.9 µM | Potency [11] 49 µM | Potency [13] 21.9 µM

O=S1OC[C@@H]2[C@H](CO1)[C@]1(Cl)C(Cl)=C(Cl)[C@@]2(Cl)C1(Cl)Cl (stereo not given in full)
inactive: Potency [8] | Potency [10]

Nc1ccc(N=Nc2ccc(-c3ccc(N=Nc4c(S(=O)(=O)O)cc5cc(S(=O)(=O)O)c(N=Nc6ccccc6)c(O)c5c4N)cc3)cc2)c(N)c1
inactive: Potency [1] | max response [2] 23.2% | Potency [3] | Potency [4] | Potency [5] | Potency [6] | Potency [7] | Potency [8] | Potency [9] | Potency [10] | Potency [11] | Potency [12] | Potency [13] | Potency [14] | Potency [15] | Potency [17]

N#C/C(N)=C(/N)C#N
inactive: Potency [1] | max response [2] 0.894% | Potency [3] | Potency [4] | Potency [5] | Potency [6] | Potency [7] | Potency [8] | Potency [9] | Potency [10] | Potency [11] | Potency [12] | Potency [13] | Potency [14] | Potency [15] | Potency [16]

CC(C)(C)c1cc([N+](=O)[O-])cc([N+](=O)[O-])c1O
inactive: Potency [19] | Potency [3] | Potency [4] | Potency [6] | Potency [9] | Potency [10] | Potency [12] | Potency [14] | Potency [15]

CC[C@H]1C[C@H]2[C@@H]3CCC4=CC(=O)CC[C@@H]4[C@H]3CC[C@]2(C)[C@H]1O
inactive: Potency [19] | Potency [3] | Potency [4] | Potency [5] | Potency [8] | Potency [10] | Potency [18] | Potency [12] | Potency [14] | Potency [15] | Potency [16] | Potency [17]
active: Potency [2] 23.9 µM | Potency [7] 21.3 µM

II
active: Potency [3] 38.9 µM | Potency [4] 38.9 µM | Potency [5] 7.76 µM | Potency [6] 34.7 µM | Potency [7] 38.9 µM | Potency [9] 38.9 µM | Potency [11] 38.9 µM | Potency [18] 34.7 µM | Potency [12] 27.5 µM | Potency [15] 38.9 µM
inactive: Potency [1] | max response [2] -3.85% | Potency [10] | Potency [13] | Potency [14]

Clc1ccc(C(OCCN2CCCCC2)c2ccccc2)cc1 (stereo not given)
inactive: Potency [5] | Potency [10] | Potency [18] | Potency [12] | Potency [14] | Potency [15] | Potency [16] | Potency [17]

N#CCC#N
inactive: Potency [19] | max response [2] -1.97% | Potency [3] | Potency [4] | Potency [5] | Potency [6] | Potency [8] | Potency [9] | Potency [10] | Potency [11] | Potency [12] | Potency [14] | Potency [15] | Potency [17]

CC1CC(CC2CCC(N)C(C)C2)CCC1N (stereo not given)
active: Potency [2] 55.8 µM | Potency [3] 62.7 µM | Potency [13] 44.4 µM
inactive: Potency [19] | Potency [4] | Potency [5] | Potency [6] | Potency [7] | Potency [8] | Potency [10] | Potency [11] | Potency [12] | Potency [14] | Potency [15] | Potency [16] | Potency [17]

O=C1NCN(c2ccccc2)C12CCN(CCCOc1ccc(F)cc1)CC2
inactive: Potency [19] | Potency [3] | Potency [4] | Potency [5] | Potency [8] | Potency [9] | Potency [10] | Potency [18] | Potency [12] | Potency [14] | Potency [15] | Potency [16]

N#Cc1ccc(Cl)cc1
inactive: Potency [1] | max response [2] 2.27% | Potency [3] | Potency [4] | Potency [5] | Potency [6] | Potency [7] | Potency [8] | Potency [9] | Potency [10] | Potency [11] | Potency [18] | Potency [12] | Potency [13] | Potency [14] | Potency [15] | Potency [16] | Potency [17]
